F508del corr = CFTR F508del correction in bronchial cells; actives 0.36% (n = 350,000); activity (quench increase), % at 7.58 µM; CFBE cells, YFP halide quenching; stimulated with forskolin plus potentiator P3; % fluorescence drop versus neutral controls;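 active = mean added fluorescence quench of at least 8% versus neutral control, with both replicates also reaching 8%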;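 also: cells transiently co-express mutant CFTR-F508del with the halide-sensitive YFP; corrector assay measuring rescue of mutant channel to the surface after 24 h compound exposure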
PglD DTNB = blocks C. jejuni PglD acetyltransferase activity | AID 602405 | inhibition, % at 12.5 µM | actives 0.098% (n = 360,000) | purified PglD enzyme, DTNB colorimetric CoA detection; in the data active = inhibition above about 16%, passing the limit was not always enough
CASP6 VEID inh = inhibitors of human caspase-6; inhibition, % at 12.5 µM; P55212; actives 0.53% (n = 350,000); purified caspase-6, Z-VEID-R110 cleavage fluorescence;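 active = mean inhibition across replicates at least about 35%, with every replicate also reaching that limit, limit read from the data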;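 also: 0% = median of neutral control wells and 100% = no fluorescence left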
Env fusion inh = blocks HIV Env-driven cell-cell fusion; HeLa-JRFL Env/CEM21 cell fusion, luciferase; inhibition, % at 12.3 µM; actives 1.1% (n = 360,000);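 active = mean replicate inhibition score of at least 50 and every replicate individually at or above 50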;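 also: 0% = plate neutral controls and 100% = maraviroc near 300 nM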
ALR inh = human ALR oxidase inhibition via reduced H2O2 | P55789 | purified ALR, DTT oxidation, H2O2 HRP-luminol luminescence | inhibition, % (concentration not given with the values) | actives 3.8% (n = 290,000) | AID 485317;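 active = mean replicate inhibition above about 79%, with every replicate also reaching it, limit read from the data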
Target sequence (P55789 whole entry, looked up): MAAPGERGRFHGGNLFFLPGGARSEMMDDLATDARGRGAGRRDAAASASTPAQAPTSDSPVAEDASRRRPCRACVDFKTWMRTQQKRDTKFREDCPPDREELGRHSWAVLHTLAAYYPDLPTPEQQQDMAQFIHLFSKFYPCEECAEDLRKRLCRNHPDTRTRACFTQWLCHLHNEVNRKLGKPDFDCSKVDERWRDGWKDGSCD
NSD2 HMT inh = inhibitors of human histone methyltransferase NSD2; O96028; actives 0.54% (n = 310,000); NSD2 peptide methylation, AlphaScreen, 120 min; inhibition, % at 12.5 µM; in the data active = inhibition above about 50%
Active calls of the source: *; nt = not tested or not shown; [ ] = another dose, or the depositor's remark. Rows were chosen to be rich in hits. Some 4.1% of all compounds tested hit in one or more screens of this group.

SMILES	F508del corr	PglD DTNB	CASP6 VEID inh	Env fusion inh	ALR inh	NSD2 HMT inh
C[C@H](CO)N1C[C@H](C)[C@@H](CN(C)Cc2cccnc2)Oc2cc(C#CC3CCCCC3)ccc2S1(=O)=O	0.0	-1.8	0.6	20.8[16.7 µM]	nt	nt
CCCCN=c1scc(-c2ccc3c(c2)NC(=O)CO3)n1N=C1CCCC1	1.9	4.1	4.4	nt	11.2	7.6
COc1ccc2c3c(n(C)c2c1)[C@H](CO)N(C(C)=O)CC31CCN(C(=O)NC(C)C)CC1	1.3	nt	-1.3	nt	nt	nt
CN1CCN(C(=O)C[C@H]2CC[C@@H]3[C@@H](COc4ccc(NC(=O)C5CCCC5)cc4C(=O)N3C)O2)CC1	1.2	nt	-0.2	nt	nt	nt
CC(C)c1cn(CC[C@@H]2CC[C@H](NC(=O)C3CCCC3)[C@@H](CO)O2)nn1	-0.2	-1.1	0.4	-2.6[16.7 µM]	nt	nt
CC(C)c1ccc(NC2CCCN(C(=O)c3n[nH]c4c3CCC4)C2)cc1 (configuration not stated)	5.2	0.6	2.4	16.3	98.7*	8.6
COc1ccc(-c2noc(N3CCC(C(=O)N4CCN(c5ccccn5)CC4)CC3)n2)cc1	nt	1.4	nt	62.8*	-3.8	nt
OCC1CCCCN1C(=S)NCc1ccco1 (configuration not stated)	-0.7	nt	1.2	-6.2	-7.8	0.0
C/C(=N\Nc1ccccc1)c1c(O)cc(C)oc1=O	0.1	nt	0.7	1.4	98.6*	-0.2
Cc1ccc(S(=O)(=O)N[C@H]2CC[C@H](CCNC(=O)c3ccccc3F)O[C@H]2CO)cc1	0.3	5.1	1.0	39.9[16.7 µM]	nt	nt
Cc1ccc(NC(=O)CSc2nc(O)c(Cc3ccccc3)c(=O)n2-c2ccccc2)cc1	nt	-2.2	-0.8	-3.8	98.8*	-4.0
CCN(CC)CCCn1c2c(c(SCC(=O)Nc3ccc(C)c(F)c3)nc1=O)CCC2	-1.2	nt	-4.8	5.8	97.1*	27.5
Cc1cccc(NC(=O)C2CCN(S(=O)(=O)c3cccc4cccnc34)CC2)n1	1.2	0.6	2.6	-0.2	27.2	nt
CCOc1cc(/C=N\NC(=O)Cn2nnc3ccccc32)ccc1O	-0.8	nt	-2.2	5.3	55.4	nt
Cn1cc(SCC(N)=O)c2ccccc21	2.3	2.0	1.3	-0.3	nt	nt
Cc1ccc(C)c(NC(=O)CSc2c(C)n[nH]c2C)c1	-0.5	5.6	2.6	1.8	95.9*	0.6
CCC(=O)N1CCC2(CC1)CN(Cc1nccs1)[C@@H](CO)c1c2c2ccc(OC)cc2n1C	1.9	nt	nt	nt	nt	nt
COc1cc(OC)c(OC)cc1/C=N/N(C)c1ccccc1	nt	3.3	nt	nt	nt	32.6
O=S(=O)(c1cccc(-c2cn3ccccc3n2)c1)N1CCCCC1	0.6	-13.4	0.4	-3.5	-10.1	-1.6
COc1ccccc1C(=O)NCCC(=O)NC1CCCC(C)C1C (configuration not stated)	-1.8	-3.4	-4.6	58.4*	-3.4	-0.4
O=C(O)c1cc(N/N=C/c2ccc(N3CCOCC3)cc2)ccc1Cl	0.1	0.5	3.2	-22.8	96.8*	10.0
Cc1ccc(-c2nc(CS(=O)CC(=O)NCCN3CCOCC3)c(C)o2)cc1 (configuration not stated)	-0.5	-0.6	-0.3	nt	99.3*	nt
Cc1cc(C)nc(NS(=O)(=O)c2ccc(NC(=O)c3ccccc3C)cc2)n1	1.0	-1.7	1.1	-56.2	-9.6	-5.9
O=c1[nH]ncc(N/N=C\c2ccc(O)cc2O)c1Cl	1.3	16.7	2.0	-27.3	96.5*	3.2
COc1ccc(N2CCN(CC(O)COc3ccc(C)c(C)c3)CC2)cc1 (configuration not stated)	-2.1	8.3	-0.5	-9.9	97.5*	5.0
Cc1ccc(C2=CSC3=NNC4(CCCCC4)NN23)cc1	-3.5	-1.9	0.4	-59.0	99.6*	8.8

Bioassay records as filed in PubChem BioAssay.
